Source: PubChem BioAssay (NCATS)
Values joined by “and” are separate entries in the source; they are usually repeats but may differ in a detail not shown here. Equal values may be shown once. Inconclusive results are not listed. Values without a mark were called inactive. Active and inactive are the calls of the source. Calls come from the whole dose curve; as a rule, active = well fitted cell-killing curve with a large enough effect; inconclusive = small, poorly fitted or top-dose-only effect, or effect the other way; inactive = no such curve, though single readings can be large or run the other way.

assay: Viability qHTS for spleen associated tyrosine kinase inhibitor (SYKi) naive MV4-11 cells (AID 1963823); conditions: MV4-11 AML viability, CellTiter-Glo luminescence, 72 h; series mostly up to 45 µM; viability (% of control): at the top concentration; note: nearly all actives have a fitted effect of over 40% in size
Outline: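 SYKi-naive MV4-11 AML cells, 500 per well, were exposed to library compounds for 72 hr at 37 C, 5% CO2. Viability was then read by CellTiter-Glo luminescence after 10 min at room temperature.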
Potency is the fitted concentration of half-maximal effect.

Compound | viability (% of control) | Potency
CCCCN(CCCC)CCCOC(=O)c1ccc(N)cc1 | 56.2% | –
C=CC(=O)N1CCC(CNc2ncnc(N)c2-c2ccc(Oc3ccccc3)cc2)CC1 | – | 5.9 µM (active)
FC(F)(F)C(F)(F)C(F)(F)C(F)(F)C(F)(F)C(F)(F)C(F)(F)C(F)(F)Br | 71% | –
CC1(N)CCN(c2cccnc2NC(=O)c2nc(-c3ncccc3C(F)(F)F)cnc2N)CC1 | – | 5.9 µM (active)
Cc1ncc(NC(=O)c2cccc(C(F)(F)F)c2)cc1-c1cnc(OC2CCOCC2)c(N2CCOCC2)c1 | – | 6.61 µM (active)
COc1cc2ncnc(Nc3ccc(O)c(Br)c3)c2cc1OC | – | 1.16 µM (active) and 662 nM (active)
Nc1nccc2c1ncn2[C@@H]1C=C(CO)[C@@H](O)[C@H]1O | – | 0.166 µM (active)
CN1CCN(c2ccc3nc(-c4c(N)c5c(F)cccc5[nH]c4=O)[nH]c3c2)CC1 | – | 0.0116 µM (active)
Cc1cc(OCCOCC[N+](C)(C)Cc2ccccc2)ccc1C(C)(C)CC(C)(C)C | – | 3.35 µM (active)
CC1(C)CN(C(=O)c2ccc(-c3cccc4nc(NC(=O)C5CC5)nn34)cc2)C1 | – | 6.61 µM (active)
CCN(CC)C(=O)N1CCN(C)CC1 | 98.2% | –
Cc1cc(CS(=O)(=O)c2ccccc2)cc(OCc2ccc(CN3CCC[C@@H]3CO)cc2)c1 | – | 16.6 µM (active)
CC(C)CNc1ccnc(NCc2csc(-c3ccccc3)n2)n1 | – | 1.66 µM (active)
O=C(O)c1ccccc1C(=O)Nc1ccc(S(=O)(=O)Nc2nccs2)cc1 | 66.8% | –
C=C1CCC2[C@](C)(CO)C(O)CC[C@]2(C)C1C/C=C1/C(=O)OCC1O (stereo partly specified) | – | 3.32 µM (active)
O=C(Nc1cc(Oc2cc(F)c(NC(=O)C3(C(=O)Nc4ccc(F)cc4)CC3)cc2F)ccn1)C1CC1 | – | 23.1 nM (active) and 59 nM (active)
C=C[C@H]1CN2CC[C@H]1C[C@@H]2[C@@H](O)c1ccnc2ccc(OC)cc12 | 74.7% | –
CC(C)(C)CC(C)(C)c1ccc(OCCOCC[N+](C)(C)Cc2ccccc2)cc1 | – | 2.37 µM (active) and 1.16 µM (active)
O=C(O)[C@@H]1[C@H]2C[C@H]3c4[nH]c5ccccc5c4CCN3C[C@@H]2CC[C@@H]1O | – | 2.66 µM (active)
C[C@H]1C[C@H]2[C@@H]3CCC4=CC(=O)C=C[C@]4(C)[C@@]3(Cl)[C@@H](O)C[C@]2(C)[C@@]1(O)C(=O)CO | – | 21.1 µM (active)
CC(C)OC(=O)c1cc(C(=O)OC(C)C)cc([N+](=O)[O-])c1 | – | 27.9 µM (active)
CC[C@@]1(O)C(=O)OCc2c1cc1n(c2=O)Cc2c-1nc1ccccc1c2CCNC(C)C | – | 0.0059 µM (active)
Cc1nc(NC(=O)N2CCC[C@H]2C(N)=O)sc1-c1csc(C(C)(C)C)n1 | – | 7.42 µM (active)
COc1cc(C)c(/C=C/C(C)=C/C=C/C(C)=C/C(=O)O)c(C)c1C | – | 2.35 µM (active)
Cc1ccc(-n2nc(C(C)(C)C)cc2NC(=O)NCc2cc(F)ccc2Oc2ccc3c(cnn3CCO)c2)cc1 | – | 9.34 µM (active)
Cc1ccc2cc(-c3c(C)ccc(C(=O)c4c(-c5ccccc5)n(C)n(-c5ccccc5)c4=O)c3N)ccc2n1 | – | 4.61 µM (active)
